# Active and inactive are the calls of the source.
# Key:
# [1] = tested on: Wnt5a (protein binding on small-molecule microarray); assay: small molecules binding Wnt5a protein – biophysical, small-molecule microarray, 635/667 nm fluorescence, primary screen (AID 1142); conditions: 635 nm fluorescence, higher = more signal;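 further: fluorescence read at 667 nm with signal to noise per printed feature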
# [2] = ATP-based viability of Huh7 replicon cells – cell-based, CellTiter-Glo luminescence, basal, 48 h, cytotoxicity control for HCV replication inhibitor project, primary screen (AID 1143); conditions: higher = more signal, called active from +8 up or from −8 down;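 further: Huh7 hepatoma cells carrying a hepatitis C replication reporter with no stimulus; test concentration not given here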
# [3] = basal CRE-LacZ reporter activity in PC12 – cell-based, unstimulated, primary screen (AID 1145); conditions: no forskolin, luminescence, 4.5 h, higher = more signal, called active from +8 up or from −8 down
# [4] = forskolin-driven CRE-LacZ activity in PC12 – cell-based, CRE-LacZ reporter, forskolin-stimulated, primary screen (AID 1146); conditions: luminescence, 4.5 h, higher = more signal, called active from +8 up or from −8 down;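 further: PC12 cells with 6xCRE LacZ reporter stimulated by forskolin 10 µM; beta-galactosidase reporter signal reflecting CREB driven transcription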
# [5] = biological target: Streptavidin (Streptomyces avidinii) (UniProt P22629); assay: compounds binding control protein streptavidin – biophysical, small-molecule microarray, 635/667 nm fluorescence, artefact control for SMM compound annotation, primary screen (AID 1147); conditions: higher = more signal;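 further: signal reflects streptavidin binding to arrayed compounds as a control protein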
# [6] = probe aInhba binding on compound microarray – biochemical, small-molecule microarray, 635/667 nm fluorescence, primary screen (AID 1148); conditions: higher = more signal;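 further: score merges 667nm spot fluorescence with signal-to-noise for antibody binding to printed compounds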
# Torsin-1A (Homo sapiens) [7] = biological target: Torsin-1A (Homo sapiens) (UniProt O14656); assay: TOR1A wild-type binding on microarray – cell lysate, small-molecule microarray, lysate, 635/667 nm, primary screen (AID 1149); conditions: COS7 hTOR1A-WT lysate, 635 nm fluorescence, higher = more signal
# Torsin-1A (Homo sapiens) [8] = biological target: Torsin-1A (Homo sapiens) (UniProt O14656); assay: torsin A mutant lysate binding on microarrays – cell lysate, small-molecule microarray, COS7 lysate, 635/667 nm fluorescence, primary screen (AID 1150); conditions: COS7 hTOR1A mutant lysate, 635 nm fluorescence, higher = more signal;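 further: score pools 667 nm emission and signal to noise measuring lysate protein binding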
# [9] = tested on: Sonic hedgehog protein (Shh); assay: Sonic hedgehog microarray binding compounds – biochemical, small-molecule microarray, 635/667 nm fluorescence, primary screen (AID 1151); conditions: 635 nm fluorescence, higher = more signal;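 further: Shh protein binding to compounds spotted on small-molecule microarray slides; score combines spot fluorescence intensity with signal-to-noise across triplicate slides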
# Chain of Streptavidin (Streptomyces avidinii) (P22629 whole entry, looked up): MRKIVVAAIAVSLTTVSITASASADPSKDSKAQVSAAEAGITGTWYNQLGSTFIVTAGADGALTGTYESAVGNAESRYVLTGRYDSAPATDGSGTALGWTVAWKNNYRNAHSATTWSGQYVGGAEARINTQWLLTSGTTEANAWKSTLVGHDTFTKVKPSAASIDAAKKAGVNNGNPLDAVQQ
# Chain of Torsin-1A (Homo sapiens) (O14656 whole entry, looked up): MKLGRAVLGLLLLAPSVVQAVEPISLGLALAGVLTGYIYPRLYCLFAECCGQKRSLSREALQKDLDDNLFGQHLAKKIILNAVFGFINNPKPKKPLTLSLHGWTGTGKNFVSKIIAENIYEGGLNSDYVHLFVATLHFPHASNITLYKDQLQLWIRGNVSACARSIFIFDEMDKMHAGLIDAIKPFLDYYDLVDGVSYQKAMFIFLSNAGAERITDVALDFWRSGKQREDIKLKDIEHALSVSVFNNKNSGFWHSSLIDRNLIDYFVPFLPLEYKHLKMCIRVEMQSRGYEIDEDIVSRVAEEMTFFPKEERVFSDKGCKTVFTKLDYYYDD
SMILES,composite z-score [1],z-score [2],z-score [3],z-score [4],composite z-score [5],composite z-score [6],composite z-score (Torsin-1A (Homo sapiens) [7]),composite z-score (Torsin-1A (Homo sapiens) [8]),composite z-score [9]
CN(C)CCCC[C@@H]1NC(=O)[C@@H]2C[C@H](C(=O)O)[C@H](c3ccc(O)cc3)N2C1=O,0.471,-3.87 (inactive),0.415 (inactive),-0.183 (inactive),0.0842,0.174,0.939,0.395,1.92
COc1ccc([Si](C)(C)[C@H]2[C@H](CCO)O[C@@]3(C(=O)N(Cc4ccccc4)c4ccc(N5C(=O)c6cccc7cccc5c67)cc43)[C@@H]2C)cc1,-0.234,-5.81 (inactive),4.04 (inactive),-1.36 (inactive),-0.3,-0.0791,-0.144,0.0743,0.145
CO[C@H]1COC(=O)[C@H](C)COC(=O)[C@H](Cc2ccccc2)NC(=O)CC=C[C@H]1C,0.265,-0.441 (inactive),0.707 (inactive),-0.872 (inactive),-0.0705,0.286,0.715,-0.121,1.61
CO[C@H]1O[C@H](CO)[C@@H](OC(=O)CCc2ccccc2)[C@@H]2OC(=O)[C@H](Cc3cccc(Br)c3)C/C=C/C[C@@H](Cc3cccc(Br)c3)C(=O)O[C@@H]12,-0.0182,-3.47 (inactive),-0.198 (inactive),-0.896 (inactive),-0.115,-0.147,1.07,0.358,-0.149
COc1cc(CO)cc(I)c1O[C@H]1C=C(C(=O)NCCO)C[C@@H](NCCc2c[nH]c3ccccc23)[C@@H]1O,0.241,-3.34 (inactive),2.29 (inactive),-2.33 (inactive),0.0072,-0.0954,0.75,0.237,0.888
Cc1ccc(S[C@]2(C(=O)NCCCN(C)C)CC(=O)N(C3CCCCC3)[C@@H]2c2ccc(CO)cc2I)cc1,-0.056,-6.58 (inactive),-0.0243 (inactive),1.42 (inactive),-0.806,-0.128,0.0029,0.0812,0.0709
CCC(=O)[C@]12O[C@@]3([C@@H]4C(=O)OCC[C@@H]41)N(CC)C(C)=C(C(=O)OC)[C@@H](c1ccccc1)N3C2=O,-0.0488,-3.62 (inactive),-0.0708 (inactive),-1.58 (inactive),-0.194,-0.283,-0.0028,-0.063,1.92
O=C1O[C@@H](c2ccccc2)[C@@H](c2ccccc2)N2[C@@H](c3ccc(O)cc3)[C@]3(C(=O)Nc4ccccc43)[C@@H](C(=O)N3CCN(c4ncccn4)CC3)[C@H]12,-0.0063,-5 (inactive),-0.815 (inactive),-0.245 (inactive),-0.6,-0.178,0.828,0.232,-0.0193
CO[C@H]1O[C@H](CO)[C@@H](OC(=O)Nc2ccccc2)[C@H](OC(=O)Nc2ccc3c(c2)OCO3)[C@@H]1OC(=O)Nc1ccc2c(c1)OCO2,0.328,-3.67 (inactive),0.185 (inactive),-2.4 (inactive),0.232,-0.0079,0.433,0.876,0.599
C=CC(=O)O[C@@H](Cc1ccccc1)[C@H]1C2C=CCCC=C2CN1Cc1cccc(Cl)c1 (some centres not stated),-0.172,-0.904 (inactive),1.03 (inactive),-0.678 (inactive),-0.575,-0.082,-0.471,0.393,-0.0211
C=CCOC(=O)[C@@H]1[C@H]2C(=O)O[C@H](c3ccccc3)[C@H](c3ccccc3)N2[C@H](c2ccc(OCCOC(=O)[C@H]3C[C@H]4C(=O)N5CCC[C@H]5C(=O)N4[C@H]3c3ccc(O)cc3)cc2)[C@@]12C(=O)Nc1ccccc12,1.32,-3.23 (inactive),-0.402 (inactive),-1.32 (inactive),0.239,1.03,0.885,0.283,1.68
COCCOC(=O)N1C(=O)[C@@]2(c3cc(C#CC4(O)CCCCCC4)ccc31)[C@H](C(=O)N1CCCCCCC1)[C@H]1C(=O)O[C@H](c3ccccc3)[C@H](c3ccccc3)N1[C@@H]2c1ccc(O)cc1,0.464,-4.34 (inactive),-0.211 (inactive),-1.68 (inactive),1.16,1.01,1.27,0.889,1.68
[N-]=[N+]=NCc1ccccc1C[C@]1(C(N)=O)N=C(c2ccc(OCCCO)cc2)O[C@H]1c1ccccc1CN=[N+]=[N-],0.447,-5.2 (inactive),1.08 (inactive),-0.375 (inactive),1.68,0.17,0.105,0.369,-0.742
C[N+](C)(C)CCCCNC(=O)[C@@H]1C[C@@H]2C(=O)N3CCC[C@H]3C(=O)N2[C@@H]1c1cccc(OCCO)c1,0.256,-3.3 (inactive),-0.671 (inactive),-1.62 (inactive),-0.315,-0.128,0.725,1.03,1.84
CO[C@@H]1COC(=O)[C@H](C)NC(=O)CC=C[C@@H](C)[C@H](NS(=O)(=O)c2ccc(C)cc2)COC(=O)CC=C[C@@H]1C,0.0543,0.189 (inactive),-0.0234 (inactive),-0.445 (inactive),-0.193,-0.145,0.56,0.252,0.0208
C=CCNC(=O)[C@H]1[C@@H]2C(=O)O[C@@H](c3ccccc3)[C@@H](c3ccccc3)N2[C@@H](c2ccc(O)cc2)[C@]12C(=O)Nc1ccc(C#CCNC(N)=O)cc12,-0.261,-0.23 (inactive),-0.594 (inactive),-0.759 (inactive),-0.96,0.468,-0.109,0.0926,0.103
CO[C@H]1COC(=O)[C@H](C)NC(=O)CC=C[C@@H](C)[C@H](NS(=O)(=O)c2ccc(C)cc2)COC(=O)[C@@H](OCc2ccccc2)C=C[C@@H]1C,0.0746,0.0974 (inactive),1.06 (inactive),-0.594 (inactive),-0.25,-0.261,0.196,0.316,0.96
C=C(COC)/C(=C/C[C@@H](OC(=O)c1ccncc1)c1ccc(OCCO)cc1)c1cc(C(=O)OC)ccc1OC,0.147,-2.43 (inactive),9.09 (active),-2.02 (inactive),1.14,0.0212,1.06,0.838,0.811
COC(=O)C1=CC(c2ccc(CO)cc2)=CC(C2CC2)N(Cc2sc3ccccc3c2Cl)C=C1C(=O)OC (configuration not stated),0.213,-5.35 (inactive),0.272 (inactive),-1.57 (inactive),2.25,0.23,0.454,1.45,0.313
[N-]=[N+]=NCc1ccccc1C[C@@]1(C(=O)N2CCOCC2)N=C(c2ccc(OCCCO)cc2)O[C@@H]1c1ccccc1N=[N+]=[N-],0.994,-3.63 (inactive),0.218 (inactive),-1.23 (inactive),1.43,0.421,0.783,0.987,0.144
CCCCCCc1nc(C2CC2)c(C)c2c1[Si](C(C)C)(C(C)C)OC2,-0.0534,-5.02 (inactive),0.236 (inactive),-0.75 (inactive),-0.0332,-0.0494,0.277,0.305,0.0027
COc1cccc([C@@H]2[C@@H](C)CC[C@H]3C(=O)N4[C@H](c5cccc(OC)c5)[C@@H](C)CC[C@H]4C(=O)N23)c1,0.0508,-1.88 (inactive),1.38 (inactive),-1.18 (inactive),0.258,0.054,0.504,0.824,0.944
COc1cccc([C@H]2N[C@H](C(=O)O)CC[C@@H]2C)c1,0.04,-3.79 (inactive),-0.167 (inactive),-1.61 (inactive),0.158,-0.111,0.386,0.403,-0.0276
CCN1C(C)=C(C(=O)OC)[C@@H](c2ccccc2)N2C(=O)[C@](O)(C(=O)OC)[C@@H](c3ccccc3)C(C(C)=O)=C12,0.223,-5.29 (inactive),0.106 (inactive),-1.04 (inactive),-0.0371,-0.177,0.142,0.355,1.75
O=C(CS)NCCCCCNC(=O)[C@H]1C[C@H]2C(=O)N[C@@H](Cc3ccccc3)C(=O)N2[C@H]1c1ccc(O)cc1,0.252,-0.164 (inactive),-0.809 (inactive),-0.819 (inactive),0.0842,0.0018,1.04,0.746,2.09
C[C@]1(C(=O)NCc2ccccc2)c2ccccc2C(=O)N(Cc2cc(C(F)(F)F)cc(C(F)(F)F)c2)[C@H]1c1ccc(CO)cc1,0.944,-5.26 (inactive),-0.735 (inactive),-1.41 (inactive),0.157,0.447,0.462,0.334,1.51
CCC(=O)[C@]12O[C@@]3([C@@H]4C(=O)OCC[C@@H]41)N(Cc1ccccc1)C(C)=C(C(=O)OC)[C@@H](c1ccccc1)N3C2=O,-0.183,-0.596 (inactive),1.01 (inactive),-1.32 (inactive),-0.444,-0.0448,-0.453,-0.296,1.16
C=CCN1C(=O)[C@]2(O[C@H](CCn3cc(CCO)nn3)[C@@H]([Si](C)(C)c3ccc(OC)cc3)[C@@H]2C)c2cc(NC(=O)c3ccc(OC)cc3)ccc21,0.46,-4.16 (inactive),7.29 (inactive),-1.63 (inactive),0.132,-0.0598,1.06,0.66,1.61

# Reference: PubChem BioAssay
